The target of this assay is Muscarinic acetylcholine receptor M1 (Rattus norvegicus) (UniProt P08482). The experiment in a line: Counterscreen Concentration-Response Assay for Antagonists of the Neuropeptide S Receptor: Muscarinic Receptor Calcium Signal Transduction. The source says: NIH Chemical Genomics Center [NCGC] NIH Molecular Libraries Probe Production centers Network [MLPCN] MLPCN Grant: X01-DA026210-01 Assay Submitter (PI): Heilig, Markus Alexander NCGC Assay Overview: Neuropeptide S receptor (NPSR), previously known as GPR154, is a recently de-orphanized G protein coupled receptor. Its endogenous ligand is the 20 amino acids peptide Neuropeptide S (NPS). […] NPS and its receptor are found in various tissues. Specifically they are highly expressed in brain areas that have been implicated in modulation of arousal, stress and anxiety. […] This change in intracellular calcium can be detected using a calcium indicator dye on a calcium imaging plate reader system (FDSS). […]
NCGC Assay Protocol Summary: A Chinese hamster ovary (CHO) cell line stably expressing muscarinic acetylcholine M1 receptor (CHO-M1) was obtained from ATCC and maintained in F-12 Kaighn's media (Invitrogen, Carlsbad, CA, 21127) supplemented with 10 % FBS, 100 units/ml penicillin, 100 ug/ml streptomycin and 250 ug/ml geneticin at 37C, 5% CO2 in a humidified atmosphere. […] The assay was performed on a FDSS-7000 kinetic plate reader in 1536-well format. The maximums of kinetic fluorescence responses were converted into text files using the instrument's software data export utility. […] AC50 values were determined from concentration-response data modeled with the standard Hill equation. […]
For orientation: The purpose of a counterscreen is to sort out artefacts and off-target activity.

Results filed as inconclusive are left out. Active and inactive are the calls of the source. Calls come from the whole dose curve; as a rule, active = well fitted inhibition curve with a large enough effect; inconclusive = small, poorly fitted or top-dose-only effect; inactive = flat fitted curve, though single readings scatter.

Experimental findings from PubChem BioAssay AID1492 (National Center for Advancing Translational Sciences (NCATS), 2009) are described below.

Consider `O=c1[nH]c(=O)n(CCC2=CCCCC2)c(O)c1C=NC1CCN(Cc2ccccc2)CC1`, for which the result was inactive.
